Only some compounds are listed: those with a hit (about 2.9% of all), similar ones and a draw of the others.
GRK2 aptamer HTS = inhibitors of human GRK2 displacing RNA aptamer; P25098; bead flow cytometry, FAM-aptamer displacement from GRK2; inhibition of aptamer binding, % at 10 µM; hit rate 0.59% among 330,000; AID 488847;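 active means inhibition of aptamer binding above 40%, roughly 3 SD of noise, on plates passing a quality check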;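 further: median bead fluorescence of bound FAM aptamer so fluorescent compounds give negative values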
Target sequence (P25098 whole entry, looked up): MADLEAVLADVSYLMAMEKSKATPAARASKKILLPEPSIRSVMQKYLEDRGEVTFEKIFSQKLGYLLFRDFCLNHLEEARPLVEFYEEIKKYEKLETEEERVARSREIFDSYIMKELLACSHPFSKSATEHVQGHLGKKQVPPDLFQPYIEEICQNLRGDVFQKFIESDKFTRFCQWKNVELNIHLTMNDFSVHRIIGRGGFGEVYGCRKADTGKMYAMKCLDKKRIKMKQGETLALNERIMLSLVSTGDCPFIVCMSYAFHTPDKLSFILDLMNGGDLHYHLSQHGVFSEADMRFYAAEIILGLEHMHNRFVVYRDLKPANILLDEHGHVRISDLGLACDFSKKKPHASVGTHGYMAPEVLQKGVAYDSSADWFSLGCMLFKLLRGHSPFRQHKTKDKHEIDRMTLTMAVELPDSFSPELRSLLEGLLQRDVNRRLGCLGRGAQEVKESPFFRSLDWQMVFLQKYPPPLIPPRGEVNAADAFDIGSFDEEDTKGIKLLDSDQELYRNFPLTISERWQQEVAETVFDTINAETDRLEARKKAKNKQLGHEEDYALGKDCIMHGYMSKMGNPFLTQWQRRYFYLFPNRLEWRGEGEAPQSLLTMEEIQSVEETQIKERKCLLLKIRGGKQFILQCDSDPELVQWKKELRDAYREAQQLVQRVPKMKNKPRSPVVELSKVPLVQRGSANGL
MEKK2 mut-MEK5 = signal of MEK5 binding to mutant human MEKK2 PB1 domain. hit rate 0.35% among 290,000. AID 1530. percent response, % at 10 µM. bead flow cytometry, Alexa488-MEK5 binding to MEKK2 mutant; in the data active means percent response above about 24%, passing the limit was not always enough
MEKK2wt PB1 HTS = raises or lowers MEK5 binding to wildtype human MEKK2 PB1 domain; Q9Y2U5; bead flow cytometry, Alexa488-MEK5 binding to MEKK2 WT; actives lie on both sides; binding response (% of control), % at 10 µM; hit rate 1.1% among 290,000; in the data active means binding response below about 67% or above about 130%
Beta2AR agonist = agonists of human beta-2 adrenergic receptor inducing internalization; AID 504454; Am2.2-beta2AR cells, FAP receptor internalization, flow cytometry; P07550; hit rate 0.43% among 340,000; response, % (no concentration beside the values);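 active means response above a set limit, near 3 SD of response in nonfluorescent compounds, cut at about 42% in these data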
MEKK3 PB1 HTS = raises or lowers MEK5 binding to the human MEKK3 PB1 domain; hit rate 1.4% among 290,000; Q99759; binding response (% of control), % at 10 µM; bead-based flow cytometry, Alexa488-MEK5 binding to MEKK3; actives lie on both sides; 0 = blocked by unlabeled MEK5, 100 = vehicle;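 active means binding response more than 3 SD above or below the average of its plate-row segment, actives on both sides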;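 further: Alexa488 bead fluorescence after subtracting the streptavidin-only scavenger bead signal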
MEKK2wt confirm = raises or lowers MEK5 binding to wildtype human MEKK2, retest | shares compounds with MEKK3 PB1 HTS | bead flow cytometry, Alexa488-MEK5 binding to MEKK2 WT; actives lie on both sides | binding response (% of control), % at 10 µM | hit rate 2.4% among 5,900; in the data active means binding response below about 16% or above about 210%; inactive means in between
MEKK2mut confirm = signal of MEK5 binding to mutant human MEKK2, retest | shares compounds with MEKK3 PB1 HTS | bead flow cytometry, Alexa488-MEK5 binding to MEKK2 mutant | percent response, % at 10 µM | hit rate 2% among 5,900; in the data active means percent response mostly above about 71%, no sharp cut-off; inactive means mostly below about 38%;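 further: higher means compound restores mutant binding toward wildtype level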
MEKK3 confirm = MEKK3-MEK5 PB1 inhibition, single concentration confirmation; hit rate 1.8% among 5,900; AID 1894; bead flow cytometry, Alexa488-MEK5 binding to MEKK3; active compounds read low; binding response (% of control), % at 10 µM; shares compounds with MEKK3 PB1 HTS;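 active means binding response below 72% of control, or above a set upper limit, though filed actives all read lower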;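 further: lower values mean stronger disruption of MEK5 binding to MEKK3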
Large screens that a line does not name were inactive (follow-up assays come after a bar, where shown); [ ] = another dose, or the depositor's remark.

Cc1ccc(C2=NN(S(=O)(=O)c3ccccc3)C(c3ccco3)C2)cc1 (configuration not stated)	none (no result: MEKK2 mut-MEK5, MEKK2wt PB1 HTS, MEKK3 PB1 HTS)
COC(=O)c1c(C)oc(C)c(C(=O)OC)c1=O	none
CCOc1ccc2ncc(C(=O)c3ccc(OC)cc3)c(N3CCN(CC)CC3)c2c1	MEKK2wt PB1 HTS 499 | MEKK2wt confirm inactive | MEKK2mut confirm inactive | MEKK3 confirm inactive
c1ccc(Nc2c(-c3ccco3)nc3ccccn23)cc1	none
CCOc1ccc(C(=O)Nc2ccc(N3CCCC3)cc2)cc1	none
CN1CCc2c(sc3c2c(=O)n(-c2ccc(Cl)cc2)c2nncn32)C1	MEKK3 PB1 HTS 122.0 | MEKK2wt confirm inactive | MEKK2mut confirm inactive | MEKK3 confirm inactive
Cc1ccc(NC(=O)Cn2c(=O)c3cccn3c3ccccc32)c(Cl)c1	none
NC(=O)C(C1=CCCCC1)c1ccccc1 (configuration not stated)	none (no result: GRK2 aptamer HTS, MEKK2 mut-MEK5, MEKK2wt PB1 HTS, MEKK3 PB1 HTS)
OCCN(CCO)CC(O)COc1ccc(C23CC4CC(CC(C4)C2)C3)cc1 (configuration not stated)	MEKK3 PB1 HTS 132 | MEKK2wt confirm inactive | MEKK2mut confirm inactive | MEKK3 confirm inactive
Nc1nc(Cn2nnc(-c3ccccc3Cl)n2)nc(N2CCOCC2)n1	none
CC1CCCC(NC(=O)c2cccc(S(=O)(=O)N3CCCCC3)c2)C1C (configuration not stated)	none
CC(C)Oc1cccc(C(=O)NC(=S)Nc2ccc(N3CCN(C)CC3)cc2)c1	MEKK3 PB1 HTS 24[inhibitor] | MEKK2wt confirm inactive | MEKK2mut confirm inactive | MEKK3 confirm inactive
CCOc1ccc(C(=O)Nc2ccc(N3CCN(C)CC3)cc2)cc1Br	MEKK2 mut-MEK5 24 | MEKK2wt confirm inactive | MEKK2mut confirm inactive | MEKK3 confirm inactive
C=CCn1c(SCC(=O)N2N=C(c3ccco3)CC2c2ccco2)nnc1-c1ccncc1 (configuration not stated)	MEKK3 PB1 HTS 66.0[inhibitor] | MEKK2wt confirm inactive | MEKK2mut confirm inactive | MEKK3 confirm inactive
O=C(NNC(=O)C1CC(c2cccnc2)=NO1)Nc1ccccc1F (configuration not stated)	MEKK2 mut-MEK5 95, MEKK2wt PB1 HTS 31 | MEKK2wt confirm inactive | MEKK2mut confirm inactive | MEKK3 confirm inactive
CCN(CC)C(=O)CSc1nc2c(c(-c3cccnc3)c1C#N)CCCC2	none
O=C(Nc1cnccn1)c1ccc(F)cc1Cl	none
COC(=O)c1ccc(C(=O)OC)c(NC(=O)CN(c2ccccc2)S(=O)(=O)N(C)C)c1	none
Cc1ccc(C(=O)OCC(=O)Nc2ccccc2)cc1NC(=O)c1ccco1	none
COC(=O)c1c(NC(=O)COC(=O)Cn2cnc3ccccc32)sc2c1CCCC2	none
Cc1ccccc1Cc1c(C)nc2nc(SCC(=O)NCCCN3CCCCC3)nn2c1C	none
CNC(=O)CSc1nnc(-c2ccco2)n1-c1cc(C)ccc1C	MEKK2 mut-MEK5 32.0 | MEKK2wt confirm inactive | MEKK2mut confirm inactive | MEKK3 confirm inactive
COC(=O)c1sccc1NC(=O)c1ccc(C)o1	MEKK2wt PB1 HTS -1.0[inhibitor], MEKK3 PB1 HTS 0.0[inhibitor] | MEKK2wt confirm inactive | MEKK2mut confirm inactive | MEKK3 confirm inactive
COC(=O)c1ccc(COC(=O)CNC(=O)c2ccc(C)s2)cc1	none (no result: MEKK2 mut-MEK5, MEKK2wt PB1 HTS, MEKK3 PB1 HTS)
CC(=O)c1cccc(NC(=O)c2cccc(NC(=O)c3ccco3)c2)c1	none
O=C(Nc1ccc2c(c1)OCCO2)c1cccc(C(=O)Nc2ccc3c(c2)OCCO3)c1	none
CCOc1cccc(C(=O)Nc2ccc(N3CCCC3)cc2)c1	MEKK2wt PB1 HTS 144 (no result: GRK2 aptamer HTS) | MEKK2wt confirm inactive | MEKK2mut confirm inactive | MEKK3 confirm inactive
CCn1c(=O)c([N+](=O)[O-])c(NCCc2ccccc2)c2ccccc21	none
O=C1c2ccccc2C(=O)N1Cc1ccc2c(c1)OCO2	none
O=C1CCCC2=C1C(c1ccc(Cl)cc1)n1c(s/c(=C\c3ccc4ccncc4c3)c1=O)=N2 (configuration not stated)	MEKK3 PB1 HTS 141.0 | MEKK2wt confirm inactive | MEKK2mut confirm inactive | MEKK3 confirm inactive
O=C(NCc1ccncc1)C1COc2ccccc2O1 (configuration not stated)	none
CC(=O)NC1(C(F)(F)F)NC(=O)N(CCc2ccccc2)C1=O (configuration not stated)	none
COc1ccc(NS(=O)(=O)c2ccc(NC(=S)NC(=O)c3cccc(F)c3)cc2)nn1	MEKK3 PB1 HTS 75.0[inhibitor] | MEKK2wt confirm inactive | MEKK2mut confirm inactive | MEKK3 confirm inactive
Cn1c(N)c(C(=O)COC(=O)c2ccccc2C(=O)c2ccc(Cl)c([N+](=O)[O-])c2)c(=O)n(C)c1=O	none (no result: MEKK2 mut-MEK5, MEKK2wt PB1 HTS, MEKK3 PB1 HTS)
COCCCNC(=O)C(=O)NC1CCCCCC1	none
CCOc1ccc(CCNC(=O)C2CCC(=O)N2CCc2ccccc2)cc1OCC (configuration not stated)	MEKK2wt PB1 HTS -1.0[inhibitor], MEKK3 PB1 HTS 2.0[inhibitor] | MEKK2wt confirm inactive | MEKK2mut confirm inactive | MEKK3 confirm inactive
Oc1ccccc1-c1nnc(-c2ccc(C(F)(F)F)cc2)o1	MEKK3 PB1 HTS 81[inhibitor] | MEKK2wt confirm inactive | MEKK2mut confirm inactive | MEKK3 confirm inactive
COc1cc2oc(-c3ccc(O)cc3)cc(=O)c2c(OC)c1O	MEKK2wt PB1 HTS 35[inhibitor], MEKK3 PB1 HTS 37[inhibitor] (no result: GRK2 aptamer HTS) | MEKK2wt confirm inactive | MEKK2mut confirm inactive | MEKK3 confirm inactive
CCCCOC(=O)c1ccc(NC(=O)c2c(N)n(C)c(=O)[nH]c2=O)cc1	none (no result: Beta2AR agonist)
Cc1cccc(NC(=O)Nc2ccc(Oc3c(F)c(F)c(F)c(F)c3F)cc2)c1	none
COc1cc(CCC(=O)Nc2ccc(Br)c(C(F)(F)F)c2)cc(OC)c1OC	MEKK3 PB1 HTS 151.0 | MEKK2wt confirm inactive | MEKK2mut confirm inactive | MEKK3 confirm inactive
CN(C)CCCNc1nc(-c2ccc(Cl)cc2)nc2ccccc12	MEKK2wt PB1 HTS 141.0 | MEKK2wt confirm inactive | MEKK2mut confirm inactive | MEKK3 confirm inactive
CC(C)CC(=O)Nc1ccc2c3c(cccc13)CC2	none
N#C/C(=C\c1ccc(C#N)cc1)C(=O)N1CCCC1	MEKK3 PB1 HTS 71.0[inhibitor] | MEKK2wt confirm inactive | MEKK2mut confirm inactive | MEKK3 confirm inactive
O=C(C[n+]1cc(-c2ccc(Cl)cc2)n2c1CCC2)Nc1nc(-c2ccccc2)cs1	MEKK2wt PB1 HTS 146 | MEKK2wt confirm inactive | MEKK2mut confirm inactive | MEKK3 confirm inactive
COc1ccc(-n2c(-c3ccc(Br)cc3)c[n+]3c2SC(C)C3)cc1 (configuration not stated)	none
